A selection: hits, their analogues and other compounds. The true share with any hit is near 1.6%.
RecA splice inh – Mtb RecA intein splicing inhibitors, primary screen, biochemical, fluorescence, HTS | Protein RecA (Mycobacterium tuberculosis (strain ATCC 25618 / H37Rv)), P9WHJ3 | cell-free RecA intein splicing | inhibition, % (no concentration beside the values) | actives 0.75% (n = 290,000) | AID 2221, 2009; in the data active = inhibition above about 30%
Target sequence (P9WHJ3 whole entry, looked up, canonical isoform): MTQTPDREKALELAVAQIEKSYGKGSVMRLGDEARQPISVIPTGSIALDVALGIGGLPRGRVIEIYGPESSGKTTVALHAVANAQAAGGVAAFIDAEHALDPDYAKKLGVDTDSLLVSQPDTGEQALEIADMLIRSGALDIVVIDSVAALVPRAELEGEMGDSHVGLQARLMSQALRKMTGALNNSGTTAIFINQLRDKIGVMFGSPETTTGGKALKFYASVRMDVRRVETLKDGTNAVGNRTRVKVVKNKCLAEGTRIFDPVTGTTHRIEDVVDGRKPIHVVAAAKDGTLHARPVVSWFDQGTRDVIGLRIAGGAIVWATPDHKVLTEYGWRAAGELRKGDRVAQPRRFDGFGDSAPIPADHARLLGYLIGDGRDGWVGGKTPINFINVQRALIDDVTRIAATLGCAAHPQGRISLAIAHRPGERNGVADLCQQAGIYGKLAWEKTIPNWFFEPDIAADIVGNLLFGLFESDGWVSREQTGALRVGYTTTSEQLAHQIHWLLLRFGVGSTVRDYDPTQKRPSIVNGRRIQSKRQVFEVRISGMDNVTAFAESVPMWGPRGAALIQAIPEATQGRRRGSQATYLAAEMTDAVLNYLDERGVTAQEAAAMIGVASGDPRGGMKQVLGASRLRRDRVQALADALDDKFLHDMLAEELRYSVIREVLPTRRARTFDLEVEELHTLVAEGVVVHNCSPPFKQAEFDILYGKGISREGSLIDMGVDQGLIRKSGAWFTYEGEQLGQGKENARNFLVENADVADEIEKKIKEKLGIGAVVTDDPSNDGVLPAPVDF
BJeLR viability – MLPCN primary cell-based screen for lethality selective to Ras in HRASV12 cells; inhibition, % (test concentration not listed); AID 1554, 2009; actives 0.17% (n = 300,000); BJeLR (HRASV12) viability, CellTiter-Glo ATP luminescence, 48 h; in the data active = inhibition above about 50%
ugtP null kill – growth inhibition of ugtP-null S. aureus, primary screen, RN4220 ugtP deletion, OD600; growth inhibition, % (no concentration beside the values); actives 0.54% (n = 330,000); 16 h; AID 1259309, 2017; in the data active = growth inhibition above about 68%
RN4220 kill – growth inhibition of S. aureus RN4220, primary screen, OD600 | actives 0.33% (n = 330,000) | 16 h | inhibition, % (concentration not given with the values); in the data active = inhibition above about 85%
Mtb hypoxia rep – PubChem AID 1159583. M. tuberculosis hypoxia-regulated fluorescent reporter, fluorescence. fluorescence inhibition, % (test concentration not listed). actives 0.1% (n = 300,000); in the data active = fluorescence inhibition mostly above about 23%, no sharp cut-off; inactive = mostly below about 17%
CCHFV vOTU inh – CCHFV vOTU protease inhibitors, primary screen, biochemical, Pep-AMC substrate, fluorescence | actives 0.55% (n = 370,000) | Crimean-Congo hemorrhagic fever virus L polyprotein viral ovarian tumor (vOTU) protease … | inhibition, % at 11.5 µM; in the data active = inhibition above about 30%
GFP chromophore – counter-screen: blocks GFP chromophore formation, dose response, counter-screen, biochemical, fluorescence, homogeneous. shares compounds with RecA splice inh. cell-free GFP chromophore formation. EC50, µM. actives 83% (n = 2,100). AID 434968, 2010; call rule not given here
Large screens that a line does not name were inactive (follow-up assays come after a bar, where shown).

CC1=NN(Cc2cc(C(C)(C)C)c(O)c(C(C)(C)C)c2)C(=O)C1	none
CN1CCN(CCC(=O)NN=C/C=C2\N(C)c3ccccc3C2(C)C)CC1	none (no result: RecA splice inh, BJeLR viability, CCHFV vOTU inh)
CCOC(=O)c1ccc(-n2[nH]c(-c3ccccc3)cc2=O)cc1	RecA splice inh 67 | GFP chromophore 3.3
CCOC(=O)CSc1nnc(NCC(=O)OC(C)C)c(=O)[nH]1	RecA splice inh 55 (no result: Mtb hypoxia rep) | GFP chromophore 37
COc1ccc(C(=O)Nc2c(O)ccc3ccccc23)cc1	none
CC(=O)O[C@]1(C(C)=O)CCC2C3C=C(Cl)C4=CC(=O)C5CC5[C@]4(C)C3CC[C@@]21C (some centres not stated)	none (no result: RecA splice inh, BJeLR viability, CCHFV vOTU inh)
Cc1cc(=O)n(-c2ccc(O)cc2)[nH]1	RecA splice inh 97, ugtP null kill 82 | GFP chromophore 2.2
CSCCC1C(C#N)=C(N)Oc2n[nH]c(-c3cccs3)c21 (configuration not stated)	RecA splice inh 84.9 | GFP chromophore 9.13
COc1ccc(Cn2c(O)c(/C=N/NC(=O)c3ccccc3O)c(=O)[nH]c2=O)cc1	RecA splice inh 31 | GFP chromophore inactive
COC(=O)C1CC[C@@](C)(c2ccc(OC)cc2)C1(C)C (some centres not stated)	none (no result: RecA splice inh, BJeLR viability, CCHFV vOTU inh)
COc1cc(C2C(C#N)=C(N)Oc3n[nH]c(C)c32)cc2c1OCO2 (configuration not stated)	RecA splice inh 92 | GFP chromophore 4.9
O=C(C1=CC(c2ccc(Br)cc2)CC(OCc2ccc(CO)cc2)O1)N1CCN(Cc2ccccc2)CC1 (configuration not stated)	none (no result: RecA splice inh, BJeLR viability, CCHFV vOTU inh)
CSc1nnc(NC(=O)c2nc(S(=O)(=O)Cc3ccccc3)ncc2Cl)s1	RecA splice inh 72 (no result: ugtP null kill, RN4220 kill, Mtb hypoxia rep) | GFP chromophore 30
Cc1c(C(=O)NN)nn(-c2ccc(Cl)cc2)c(=O)c1C#N	RecA splice inh 43 (no result: BJeLR viability) | GFP chromophore 31
CC(C)CC1C(=O)N2CCCC2[C@]2(O)O[C@](NC(=O)C3C=C4c5cccc6[nH]c(Br)c(c56)CC4N(C)C3)(C(C)C)C(=O)N12 (some centres not stated)	none (no result: RecA splice inh, BJeLR viability, CCHFV vOTU inh)
CC1CN(C(C)CO)C(=O)c2cccc(NC(=O)c3ccncc3)c2OC1CN(C)Cc1ccc(C(=O)O)cc1 (configuration not stated)	none (no result: RecA splice inh, BJeLR viability, CCHFV vOTU inh)
Cc1ccc(S(=O)(=O)/N=C2/C=C(C3C(=O)CC(C)(C)CC3=O)C(=O)c3ccccc32)cc1	RecA splice inh 84.7, CCHFV vOTU inh 108.0 (no result: ugtP null kill, RN4220 kill, Mtb hypoxia rep) | GFP chromophore 9.92
O=C(CCl)N1c2ccccc2CCc2ccccc21	RecA splice inh 80 (no result: ugtP null kill, RN4220 kill, Mtb hypoxia rep) | GFP chromophore 22
O=[N+]([O-])c1cc(-c2ccc(/C=N\n3cnnc3)o2)cc([N+](=O)[O-])c1	none (no result: ugtP null kill, RN4220 kill, Mtb hypoxia rep)
COC(=O)c1sc(C(C)(C)C)cc1CS(=O)(=O)c1ccc(Cl)cc1	none
CSc1cc(-c2ccc(Cl)cc2)[nH]c(=O)c1C#N	none
COc1ccccc1NC(=O)C1=C(C)Nc2nnnn2C1c1ccncc1 (configuration not stated)	RecA splice inh 39.3 | GFP chromophore inactive
CCCOc1ccccc1NC(=Nc1nc(C)cc(C)n1)NC(=O)Nc1ccc(Cl)cc1	none (no result: RecA splice inh, BJeLR viability, CCHFV vOTU inh)
CCOc1ccccc1CNc1ccc(O)cc1	RecA splice inh 82, CCHFV vOTU inh 48 | GFP chromophore 23
CCN1C(=O)C2C(c3ccc(-c4ccc5c(c4)OCO5)cc3)N[C@@](Cc3ccccc3)(C(=O)OC)C2C1=O (some centres not stated)	none (no result: RecA splice inh, BJeLR viability, CCHFV vOTU inh)
O=C(N/N=C\c1ccc(-c2ccccc2[N+](=O)[O-])o1)C1COc2ccccc2O1 (configuration not stated)	RecA splice inh 33 (no result: ugtP null kill, RN4220 kill, Mtb hypoxia rep) | GFP chromophore 39
COc1ccc2c(c1)C1C(CO2)C(c2ccccc2)[C@]2(C)C(=O)NCC(=O)N12 (some centres not stated)	none (no result: RecA splice inh, BJeLR viability, CCHFV vOTU inh)
CCOc1cc(CNCc2ccccc2)ccc1OCc1ccc(Cl)cc1	none
COc1ccccc1/C=C/C1(C(=O)NC2CCCC2)CC(=O)N1c1ccc(F)cc1 (configuration not stated)	RecA splice inh 57 | GFP chromophore 22
O=C(Nc1cccc(C(=O)O)c1)C(=Cc1ccccc1)NC(=O)c1ccccc1	none (no result: RecA splice inh, BJeLR viability, CCHFV vOTU inh)
CCCCCN1N=C(C)CC1=O	RecA splice inh 79 | GFP chromophore 13
COc1ccc(-c2cccc(C3C4C=CCC[C@@]4(C)C(=O)N3Cc3ccccc3)c2)cc1 (some centres not stated)	none (no result: RecA splice inh, BJeLR viability, CCHFV vOTU inh)
COc1ccc(C(=O)/C(C#N)=N/Nc2ccccc2[N+](=O)[O-])cc1	none (no result: ugtP null kill, RN4220 kill, Mtb hypoxia rep)
CN(C)C/C=C/C(O)(c1ccccc1)c1ccccc1	none
COc1cc(C(c2c(C)[nH][nH]c2=O)c2c(C)[nH][nH]c2=O)ccc1OCc1ccc([N+](=O)[O-])cc1	RecA splice inh 95 | GFP chromophore 0.35
COc1ccc2[nH]c3c(Cl)ncnc3c2c1	RecA splice inh 76 | GFP chromophore inactive
COC(=O)C1CC1C(NS(=O)(=O)c1ccc2ccccc2c1)c1ccccc1 (configuration not stated)	none (no result: RecA splice inh, BJeLR viability, CCHFV vOTU inh)
Cc1ccc(N(C(=O)CCl)C(C(=O)NC2CCCCC2)c2cccnc2)cc1C (configuration not stated)	RecA splice inh 72, BJeLR viability 101 | GFP chromophore 2.6
COc1ccc(C2C(C#N)=C(N)Oc3n[nH]c(C)c32)cc1Cn1cc([N+](=O)[O-])cn1 (configuration not stated)	RecA splice inh 76 (no result: Mtb hypoxia rep) | GFP chromophore 12
C/C(C=NNC(=O)Cc1cccn1C)=C/c1ccco1	none (no result: RecA splice inh, BJeLR viability, CCHFV vOTU inh)
Cc1ccc(C(c2c(C)[nH][nH]c2=O)c2c(C)[nH][nH]c2=O)cc1	RecA splice inh 98 | GFP chromophore 0.54
Cn1c(-c2ccc(N)cc2)nc2ccccc21	none (no result: RecA splice inh, BJeLR viability)
N#C/C(=C\c1c(F)cccc1Cl)c1nn(-c2ccccc2)c(-n2cccc2)c1C#N	RecA splice inh 46.3 (no result: ugtP null kill, RN4220 kill, Mtb hypoxia rep) | GFP chromophore inactive
Cc1[nH]nc2c1C(C(C)C)C(C#N)=C(N)O2 (configuration not stated)	none (no result: RecA splice inh)
Cc1ccc(S(=O)(=O)NN2C(=O)/C(=C\c3ccc(Cl)cc3)SC2=S)cc1	none
CCCCCCCCNC(=O)/C(C#N)=C/c1ccccc1[N+](=O)[O-]	RecA splice inh 42, ugtP null kill 91 | GFP chromophore 12
CCCc1[nH]nc2c1C(c1ccc(OC)cc1OC)C(C#N)=C(N)O2 (configuration not stated)	RecA splice inh 79.1 | GFP chromophore 17.1
Cc1[nH][nH]c(=O)c1C(c1ccc(Br)cc1)c1c(C)[nH][nH]c1=O	RecA splice inh 98 | GFP chromophore 0.81
CC1CN(C(C)CO)C(=O)c2cc(NC(=O)NC3CCCCC3)ccc2OC1CN(C)C(=O)Nc1ccccc1 (configuration not stated)	none (no result: RecA splice inh, BJeLR viability, CCHFV vOTU inh)
O=C(Oc1ccc(-c2nnco2)cc1)c1ccco1	RecA splice inh 46.8
CC=CC=CC(=O)N1CC2(CC(c3cccc(NC(=O)CCCCC)c3)=NO2)CC1C(N)=O (configuration not stated)	none (no result: RecA splice inh, BJeLR viability, CCHFV vOTU inh)
CCCc1[nH][nH]c(=O)c1C(c1ccc(Br)cc1)C(C#N)C#N (configuration not stated)	RecA splice inh 66 | GFP chromophore 11
O=C(NC1C(=O)NNC1c1ccc(Cl)cc1)c1ccc(F)cc1 (configuration not stated)	RecA splice inh 70 | GFP chromophore 30

Assay outcomes as filed in PubChem.
